Assay [1] deals with Plasmodium falciparum Sir2 (PF13_0152, Sir2A). Put plainly: Plasmodium falciparum Sir2A binding compounds – biochemical, small-molecule microarray, 635 nm fluorescence, primary screen (AID 1098).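 Further: score merges spot fluorescence intensity with its signal-to-noise ratio.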 As to conditions: fluorescence 635 nm, higher = more signal.
A short description of assay [2]: probe aDKK1 binding to arrayed compounds – biochemical, biotinylated probe, 635/667 nm fluorescence, primary screen (AID 1099).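 Further: score merges 667nm spot fluorescence with signal to noise across triplicate slides; reference of the scale not given here.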 As to conditions: small-molecule microarray, higher = more signal.
Assay [3] can be described thus: probe aCHRDL2 binding to arrayed compounds – biochemical, biotinylated probe, 635/667 nm fluorescence, primary screen (AID 1100). As to conditions: small-molecule microarray, higher = more signal.
Assay [4] is described as follows: change in splice reporter luminescence, either direction, cell-based, HEK293, spliceosome inhibition project, primary screen (AID 1101).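 Further: HEK293 cells carrying a splicing-competent luciferase reporter gene; test concentration not given here.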 As to conditions: HEK293 splicing luciferase reporter, 24 h, higher = more signal, called active from +8 up or from −8 down. For orientation: In a reporter assay the amount or activity of a reporter protein is the signal.
The target of assay [5] is Fibroblast growth factor 10 (Homo sapiens) (UniProt O15520). Briefly: compounds binding fibroblast growth factor 10 – biochemical, small-molecule microarray, 635 nm fluorescence, primary screen (AID 1102). To be noted: FGF10 binding, fluorescence 635 nm, higher = more signal.
Sequence of Fibroblast growth factor 10 (Homo sapiens) (O15520 whole entry, looked up): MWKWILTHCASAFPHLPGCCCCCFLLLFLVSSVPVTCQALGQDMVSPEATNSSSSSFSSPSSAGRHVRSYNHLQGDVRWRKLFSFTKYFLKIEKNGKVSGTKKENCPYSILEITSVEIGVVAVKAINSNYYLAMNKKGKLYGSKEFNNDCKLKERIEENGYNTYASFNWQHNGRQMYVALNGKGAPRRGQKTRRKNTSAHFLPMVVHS
Assay [6] concerns glycogen synthase kinase-3 (GSK3A per assay name; protocol says GSK3B). Briefly: compounds binding glycogen synthase kinase-3 – biochemical, small-molecule microarray, 635 nm fluorescence, GSK3A, primary screen (AID 1103). Further: the record names both GSK3A and GSK3B. To be noted: fluorescence 635 nm, higher = more signal.
In assay [7] the target is Epidermal growth factor receptor (Homo sapiens) (UniProt P00533). Put plainly: compounds binding epidermal growth factor receptor – biochemical, small-molecule microarray, 635 nm fluorescence, primary screen (AID 1104).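 Further: score merges 667 nm emission intensity with spot signal to noise over triplicate slides.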 To be noted: EGFR binding, higher = more signal.
Sequence of Epidermal growth factor receptor (Homo sapiens) (P00533 whole entry, looked up): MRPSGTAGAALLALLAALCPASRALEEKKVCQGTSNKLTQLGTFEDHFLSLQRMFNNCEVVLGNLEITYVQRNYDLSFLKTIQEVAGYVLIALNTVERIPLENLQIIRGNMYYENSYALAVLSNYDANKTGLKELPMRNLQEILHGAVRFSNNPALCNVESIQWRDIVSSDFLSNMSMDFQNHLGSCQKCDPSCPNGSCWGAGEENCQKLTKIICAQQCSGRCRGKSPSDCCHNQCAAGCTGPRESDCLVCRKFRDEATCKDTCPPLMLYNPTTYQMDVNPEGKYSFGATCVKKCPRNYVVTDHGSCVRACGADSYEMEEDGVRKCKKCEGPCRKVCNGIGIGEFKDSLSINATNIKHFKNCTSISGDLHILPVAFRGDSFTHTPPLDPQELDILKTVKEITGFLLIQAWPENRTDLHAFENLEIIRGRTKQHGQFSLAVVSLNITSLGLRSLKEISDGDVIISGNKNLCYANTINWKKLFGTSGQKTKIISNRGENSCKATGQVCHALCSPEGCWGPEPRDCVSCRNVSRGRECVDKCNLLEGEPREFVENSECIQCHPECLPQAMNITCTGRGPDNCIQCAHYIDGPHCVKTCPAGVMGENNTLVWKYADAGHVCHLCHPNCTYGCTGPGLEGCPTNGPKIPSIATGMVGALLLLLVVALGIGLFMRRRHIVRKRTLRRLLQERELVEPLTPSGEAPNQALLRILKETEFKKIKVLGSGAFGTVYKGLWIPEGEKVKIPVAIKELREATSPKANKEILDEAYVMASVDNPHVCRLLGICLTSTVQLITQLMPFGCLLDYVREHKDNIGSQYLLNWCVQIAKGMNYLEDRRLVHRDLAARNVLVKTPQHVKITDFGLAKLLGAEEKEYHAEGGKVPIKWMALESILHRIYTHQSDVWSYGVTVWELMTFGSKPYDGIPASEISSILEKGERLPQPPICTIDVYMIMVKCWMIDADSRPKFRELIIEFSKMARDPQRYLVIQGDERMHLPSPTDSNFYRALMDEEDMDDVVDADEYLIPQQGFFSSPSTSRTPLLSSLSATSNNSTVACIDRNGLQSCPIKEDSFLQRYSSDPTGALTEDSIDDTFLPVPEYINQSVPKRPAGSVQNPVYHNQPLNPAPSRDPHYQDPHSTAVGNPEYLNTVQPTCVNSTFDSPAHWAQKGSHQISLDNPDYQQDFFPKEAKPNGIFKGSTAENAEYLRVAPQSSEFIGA
Assay [8] addresses Follistatin-related protein 3 (Homo sapiens) (UniProt O95633). Put plainly: compounds binding follistatin-related protein 3 – biochemical, small-molecule microarray, 635 nm fluorescence, primary screen (AID 1105).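 Further: score merges emission near 667 nm and signal to noise per printed spot across three slides.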 To be noted: FSTL3 binding, higher = more signal.
Assay [9] addresses Dickkopf-related protein 1 (Homo sapiens) (UniProt O94907). Put plainly: small molecules binding DKK1 protein – biochemical, small-molecule microarray, 635 nm fluorescence scan, primary screen (AID 1106).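 Further: score merges emission near 667 nm with signal to noise over three replicate slides.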 As to conditions: higher = more signal.
For assay [10], the system named is Inhibin beta A chain (activin A). Briefly: small molecules binding activin A – biochemical, small-molecule microarray, 635 nm fluorescence scan, primary screen (AID 1107).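 Further: mouse activin A protein probed at 4.33 µg/mL on printed slides; score merges bound-protein fluorescence near 667 nm with spot signal-to-noise.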 As to conditions: INHBA, higher = more signal.

Structures are written as SMILES. The source made the active and inactive calls.

This passage reports composite z-score and z-score results from PubChem BioAssay.

Sequence of Dickkopf-related protein 1 (Homo sapiens) (O94907 whole entry, looked up): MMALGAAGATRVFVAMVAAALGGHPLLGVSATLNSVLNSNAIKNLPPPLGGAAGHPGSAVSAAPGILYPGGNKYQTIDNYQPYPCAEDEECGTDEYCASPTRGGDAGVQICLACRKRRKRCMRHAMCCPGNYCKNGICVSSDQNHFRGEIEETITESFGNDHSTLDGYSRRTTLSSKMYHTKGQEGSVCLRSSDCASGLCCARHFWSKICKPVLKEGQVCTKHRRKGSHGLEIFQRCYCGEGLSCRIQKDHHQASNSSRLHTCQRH
Sequence of Follistatin-related protein 3 (Homo sapiens) (O95633 whole entry, looked up): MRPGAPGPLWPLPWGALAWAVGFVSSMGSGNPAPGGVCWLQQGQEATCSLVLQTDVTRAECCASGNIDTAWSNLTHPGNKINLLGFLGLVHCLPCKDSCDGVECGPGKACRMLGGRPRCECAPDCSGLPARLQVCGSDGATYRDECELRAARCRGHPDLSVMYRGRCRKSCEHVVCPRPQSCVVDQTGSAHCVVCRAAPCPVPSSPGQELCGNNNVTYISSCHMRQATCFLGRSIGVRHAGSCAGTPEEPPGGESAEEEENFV

As to `C=CC[C@]1(C(=O)NCCN2CCOCC2)N=C(c2ccc(OCCCO)cc2)O[C@H]1c1ccccc1CN=[N+]=[N-]`, the composite z-score in [1] amounted to 0.817; in assay [2], 0.96; in [3], 0.723; in assay [5] it was 1.2; in [6], 0.703; in [7], 0.409. Besides, the figures for the composite z-score in assay [8], in assay [9] and in assay [10] were -0.0125, 1.54 and 1.57, respectively. For the same molecule, the z-score in [4] was 0.346 (inactive).

Turning to `COC(=O)c1c(CC[C@@H](CO)NC(=O)N[C@H](Cn2cc(C3(O)CCCCC3)nn2)C(C)C)oc(C(C)=O)c1C(=O)OC`, the composite z-score in assay [1] was 0.997; in assay [2], -0.0398; in assay [3], -0.446; in assay [5] it was 1.07; in [6], 0.859; in assay [7], 0.557. Besides, the composite z-score is 1.1 in assay [8], 0.788 in assay [9] and 0.368 in [10]. Besides, in assay [4], the z-score was -1.66 (inactive).

On to `C=CCOC(=O)[C@H]1[C@@H]2C(=O)O[C@@H](c3ccccc3)[C@@H](c3ccccc3)N2[C@@H](c2ccc(OCCOC(=O)[C@H]3C[C@H]4C(=O)N[C@@H](CC(C)C)C(=O)N4[C@H]3c3cccc(OCCO)c3)cc2)[C@]12C(=O)Nc1ccc(I)cc12`, for which the composite z-score in [1] was 1.36; in [2] it was -0.122; in [3], 0.18; in assay [5], 1.33; in assay [6], 1.31; in [7], 1.21. Moreover, the composite z-score in assay [8] worked out at 0.919; in [9], 0.963; in assay [10] it was 0.535. In assay [4], the z-score was 0.642 (inactive).

`COC(=O)[C@@]1(Cc2ccc(OC)cc2)[C@@H]2C(=CC(=O)[C@H]2CC(=O)C(=O)N(C)C)CN1C(=O)c1ccccc1`: the composite z-score is 0.86 in assay [1]; 1.22 in assay [2]; 1.09 in assay [3]; 0.945 in assay [5]; 1.07 in assay [6]; -0.208 in assay [7]. Also, the composite z-score in assay [8] was 1.03; in assay [9], -0.568; in [10] it was 0.928. Further, in assay [4], the z-score is -2.59 (inactive).

For `N#Cc1ccc(C(O)C2C=CC3C(=O)N(c4ccccc4)C(=O)C3N2Nc2ccccc2)cc1` (stereo not given), the composite z-score was 0.592 in [1]; 0.759 in assay [2]; 1 in assay [3]; 0.913 in assay [5]; -0.0985 in assay [6]; 0.107 in assay [7]. The composite z-score in [8] was 0.391; in assay [9], -0.352; in [10], 0.877. Moreover, the z-score in assay [4] is -1.04 (inactive).

Turning to `CCCCCCCCCCC(O)C1C=CC2C(=O)N(C)C(=O)C2N1Nc1ccc([N+](=O)[O-])cc1[N+](=O)[O-]` (stereo not given), the composite z-score is 0.781 in [1]; 0.899 in assay [2]; 0.905 in assay [3]; 0.141 in assay [5]; 0.461 in [6]; -0.497 in assay [7]. For the same molecule, the composite z-score in [8] was 0.323; in assay [9], -0.57; in assay [10] it was 0.894. The z-score in assay [4] is 1.62 (inactive).

Regarding `NC(=O)NCC#Cc1ccc2c(c1)[C@]1(C(=O)N2)[C@H](C(=O)O)[C@H]2C(=O)O[C@H](c3ccccc3)[C@H](c3ccccc3)N2[C@@H]1c1ccc(OCCO)cc1`, the composite z-score in assay [1] was 1.49; in assay [2], 0.0638; in assay [3] it was 0.799; in assay [5] it was 0.261; in assay [6], -0.547; in assay [7], -0.03. Also, the composite z-score in assay [8] came out at 0.582; in [9], 0.158; in assay [10], 0.882. Besides, the z-score in assay [4] was -0.253 (inactive).

As for `COc1ccc([Si](C)(C)[C@@H]2[C@@H](CC(=O)N3Cc4ccccc4C[C@H]3CO)O[C@]3(C(=O)N(Cc4cccc(N5C(=O)c6cccc7cccc5c67)c4)c4ccccc43)[C@H]2C)cc1`, the composite z-score in assay [1] is 1.25; in [2], -0.199; in assay [3], 0.208; in assay [5], 0.579; in assay [6], 0.313; in assay [7], 0.982. The composite z-score in assay [8] turned out to be 1.43; in assay [9] it was 1.43; in assay [10], 0.636. The z-score in [4] is 0.93 (inactive).

Turning to `COC(=O)c1c(CC[C@@H](CO)NC(=O)N2CCC[C@H]2Cn2cc(Cc3ccccc3)nn2)oc(C(C)=O)c1C(=O)OC`, the composite z-score is 0.787 in [1]; -0.0956 in [2]; -0.553 in assay [3]; 0.572 in assay [5]; 0.0908 in assay [6]; -0.0867 in [7]. The composite z-score in [8] is 0.92; in [9], 0.135; in assay [10] it was 0.268. Further, the z-score in assay [4] was -0.311 (inactive).

Consider `CCCCO[C@H]1C[C@H]2C(I)=C[C@@H]1C(=O)[C@]21CO1`, for which the composite z-score in [1] was 1.08; in [2] it was -0.37; in assay [3] it was -0.529; in [5], 0.104; in assay [6] it was -0.487; in [7], 0.0707. Further, the composite z-score in [8] came out at 0.127; in assay [9], 0.668; in assay [10], 0.173. Besides, the z-score in assay [4] was -0.26 (inactive).

For the molecule `COC(=O)[C@@]1(Cc2ccc(OC)cc2)[C@H]2c3cc(C(=O)N4CCCC4)n(Cc4c(-c5ccccc5)noc4C)c3C[C@H]2CN1C(=O)c1ccccc1`, the composite z-score was 0.743 in assay [1]; 1.08 in assay [2]; 1.12 in assay [3]; 1.4 in [5]; 0.495 in [6]; 0.713 in assay [7]. Moreover, the composite z-score in assay [8] was 1.2; in assay [9], -0.414; in assay [10] it was 0.641. Moreover, the z-score in [4] is -3.14 (inactive).

Consider `COc1cc(OC)c(C(O)C2C=CC3C(=O)N(c4ccccc4)C(=O)C3N2Nc2ccccc2)cc1Br` (stereo not given), for which the composite z-score in assay [1] is 1.53; in [2] it was 0.184; in assay [3], 0.612; in assay [5] it was 0.247; in assay [6] it was 0.176; in assay [7], -0.487. The composite z-score was 0.39 in assay [8], -0.386 in assay [9] and 0.791 in assay [10]. Also, the z-score in assay [4] is 0.528 (inactive).

For the molecule `O=C1O[C@H](c2ccccc2)[C@H](c2ccccc2)N2[C@H]1[C@@H](C(=O)Nc1nc3ccccc3s1)[C@]1(C(=O)Nc3ccc(C#CC4(O)CCCCCC4)cc31)[C@H]2c1ccccc1OCCO`, the composite z-score in assay [1] is 1.55; in assay [2] it was -0.074; in assay [3] it was -0.353; in assay [5], 1.35; in assay [6] it was 1.33; in assay [7], 0.49. Moreover, the composite z-score in assay [8] is 1.32; in assay [9], 0.452; in [10], -0.0311. In assay [4], the z-score was -0.215 (inactive).

Consider `Cc1ccc(S[C@]2(C(=O)O)CC(=O)N(C3Cc4ccccc4C3)[C@@H]2c2ccc(CO)cc2)cc1`, for which the composite z-score in assay [1] is 1.02; in [2] it was 0.526; in assay [3] it was 1.08; in assay [5], 0.0926; in [6], -0.775; in assay [7] it was -0.846. For the same molecule, the composite z-score in assay [8] is -0.946; in assay [9], -1.69; in assay [10], 1.19. Moreover, in [4], the z-score is 0.2 (inactive).

Consider `COC(=O)[C@H](Cc1ccccc1)N1CC(/C=C/C2CC2)=C[C@H]1[C@H](O)Cc1ccccc1`, for which the composite z-score was 0.728 in [1]; -0.0559 in [2]; -0.165 in assay [3]; 0.697 in assay [5]; 0.368 in assay [6]; 0.237 in [7]. Further, the composite z-score in [8] came out at 0.702; in assay [9], 0.734; in assay [10] it was 0.597. In addition, in [4], the z-score is 20.9 (active).
